Data on 108 sequences can be found in PubChem BioAssay AID1508600 (Functional Genomics Laboratory (NCATS/FGL), 2020).

Among all 53,000 sequences or so, about 3,700 (7%) were called active.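 Rule for the calls: active = gene knockdowns whose robust z-score for IL-1 alpha signal is at least 2 or at most -2, so actives lie on both sides; inactive = the rest.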 The full list was thinned out, with actives kept by preference.

The nature of this assay: Components of the Cytosolic LPS Sensing Pathway: Gene Identification via Genome-wide siRNA Screen.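 Note: robust z of the log signal after scaling to non-targeting control siRNA wells of the plate.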 The settings on record: RAW264.7 macrophages, IL-1a HTRF, actives lie on both sides, screened at 100 nM (by protocol), cells primed 5 h with Pam3CSK4 first. In a few lines:
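RAW264.7; siRNA 100 nM final, RNAiMAX, 48h 37 degrees C; Pam3CSK4 5 h; LipidA + TransIT-TKO 24 h; IL-1a HTRF; CellTiter-Glo viability; robust z vs negative-control median.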
With GUCUACCAGAUCCUUCCCUTT against H2-Q8, the z-score is -2.25 (active). As for GGCCCAGAAGGUUAUCAUCTT against Ptf1a, the z-score is 0.606 (inactive). As for CCGAAAUAAGGCUAGCUCATT against Rfx6, the z-score was -0.282 (inactive). In the case of GGAUUUAGGCCUUAUCAUCTT against Atf3, the z-score was -2.12 (active).

As for GGAAACCUAUGUCUCAAGATT against Mrps36, the z-score was -0.332 (inactive). For the sequence GGGUACCUGUGGUUUUUGUTT against Hdhd5, the z-score was -0.481 (inactive). Regarding GCAUGCCCGUAAUCAAGUGTT against Racgap1, the z-score was 0.104 (inactive). On to GGGCAAGUUCCAUCUCCUUTT against Cdc42ep2, for which the z-score is -2.2 (active). Regarding CGGUAUUUCAUCCUGGAUATT against Plekha1, the z-score is 0.403 (inactive). Under GGAAACAAAGUCAAUGUGGTT against Cnn1 stands -0.522 (inactive).

For GCAUGUGCUAUAAUGAUCATT against Gm5444, the z-score is 0.256 (inactive).

GGAAGAGAAUCAAGAGCCATT against Lrrc10: the z-score is -2.65 (active).

As to CGCAUACUGUGGAAUAGUUTT against Spag4, the z-score was -1.26 (inactive). For GGCAGAGCUUGGAGUAUCUTT against Gtpbp4 the value was 1.31 (inactive); for GGCACAUUCAUAGAACAAGTT against Znrd1as, 2.01 (active); for CCACACCUUCAAAGCGAGATT against L3mbtl4, -0.104 (inactive). Under GGUGUAGGCUGUCCAAUAATT against Rtel1 stands 0.74 (inactive); under GCUGUGCAAGCAAUAUCUATT against Hnrnpm, 0.423 (inactive); under GGACAAUGUGGACUUUGAUTT against Edem2, -2.33 (active). Under GGGUGGCUAUGGACAAAAATT against Arl5c stands 0.887 (inactive); under GGAUAACUGUAACAGCCCGTT against Ly6g6c, -2.12 (active). GGAUAAUAGGAACAAUCUGTT against Sval1: the z-score is 0.207 (inactive).

As for GGAGGAAAUACAUGAUAAATT against Strap, the z-score was -0.159 (inactive).

Consider GCUAAUCAACAAUGUCGCCTT against Atp5b, for which the z-score was 0.781 (inactive). Regarding GGUCUCGCUCCAAGGAAGATT against Tra2b, the z-score is 2.56 (active). For GCUUACAAGUUGCUACUGGTT against Dnajc8 the value was 0.425 (inactive). For the sequence GGACCGCGUUCAAGAAGAATT against Cyp2c37, the z-score is 2.17 (active). Take GGUGUUUGCCUCAGAAAUCTT against Cdk17: the z-score is -0.676 (inactive).

Regarding GGAUCCACAGUCAUUCAGATT against Sike1, the z-score is 1.13 (inactive). Regarding GGCGACAGUUGUUUUUGUGTT against Nlrp4b, the z-score is -0.588 (inactive). Under GGUACCUAGGAUGCUCUCATT against Ift140 stands -2.23 (active). As for GGCCUUCACCAAAAGCAUCTT against Ncf2, the z-score was -0.661 (inactive). For GCGGAAAGGCCAAACGAUUTT against Inhbb the value was -0.734 (inactive); for GGCUGUGGUGCUCAAUAAGTT against Clstn2, -1.29 (inactive). Under GGAGCAGCAGAAGAUCCUUTT against Olfr47 stands 2.52 (active). As for CGGAACACCAAUAAGAGAATT against Hgd, the z-score is -0.667 (inactive).

Turning to CCUCUUAAAACAAUACCAATT against Olr1, the z-score was 1.37 (inactive). For GGAGCUGAUAGGACUGAUGTT against Snap47 the value was 2.16 (active). Under CCUUUUAUAACUGCUCUCUTT against Jpt2 stands -1.01 (inactive); under GCUCACUAACUUUUACAAGTT against Fam166c, 0.419 (inactive); under CGACAGUGAAUGCGCUAAGTT against Slc7a9, -0.218 (inactive). Under CCGUUGAUAUCCACAUGAATT against Plod3 stands 1.97 (inactive); under GGCACAUGGAGUGGACAAGTT against Blvrb, 3.2 (active); under GGUGUAAGAACUUCAAGUUTT against Tlr9, 0.199 (inactive).

As for GGAUGAAGAUGGAGACAUGTT against Lmx1b, the z-score was -2.58 (active).

Consider GGAAGUAUUGACGAGUGGGTT against Orai3, for which the z-score is 0.0813 (inactive). For GAGACUAAUAUAGUGAAUGTT against Foxj1 the value was -0.314 (inactive); for GGAGGUGACCUGUAAUCCCTT against Msmb, 0.0151 (inactive). Under GUCAGAUCUCAGAAUCAUGTT against Ercc6l2 stands -2.27 (active). For GGAACACAACUUCCUGUUCTT against Map11 the value was 1.05 (inactive). With GGUUAAGGAGAAAUGUGAUTT against Mob3a, the z-score is -0.0804 (inactive). In the case of CCCAAUUAGGCUAUGCUAATT against Amfr, the z-score is 2.27 (active). In the case of GCAGUGCUCUUUAGCAUAATT against Zfp689, the z-score is 1.01 (inactive). GGAUCAAAUAACAAUGACATT against Hfm1: the z-score was -0.567 (inactive).

For GGACCGAUUAAGGAAGGAATT against Ppp1r1a, the z-score is 2.49 (active). Turning to CCGUGAAUUUGGAUGAUGGTT against T2, the z-score is -1.98 (inactive). On to GGACAAAGUCUAGAAACUATT against Lrrc2, for which the z-score is 0.26 (inactive). Take GCAAGCAAUAGAGGAACCUTT against Rnf38: the z-score was 0.0643 (inactive). Under CCUAUUCAUCAUAACUCAUTT against Tdo2 stands 0.129 (inactive); under GGACUAUUCACACUAAGUCTT against Them5, -0.214 (inactive); under GGAUACAUUAAGGUGCAAGTT against Aldh1a7, 0.819 (inactive). As to GGACUUUGUGGAGAAUGUCTT against Cyp1a2, the z-score was -0.876 (inactive). As to CGACAAGAAGACUUCGAAUTT against Mnt, the z-score was -1.28 (inactive). Under GGCUCAUGUAAGAUAAUUATT against Kcns3 stands -1.03 (inactive); under GCUUGACCCUACACUACAGTT against Olfr1121, 2.47 (active); under CGACAGACAUCGCUAUAAUTT against Gm11437, -0.296 (inactive).

In the case of GGAAGUGAGAUGUCACUGATT against Ssc5d, the z-score was 0.841 (inactive).

For the sequence GGAGUGCAGUACAAAGGACTT against Ahsa1, the z-score was 0.872 (inactive).

GGAAUCUAUGAACAUGUUUTT against Pcdh12: the z-score is -0.433 (inactive). In the case of CCUUAGGUCUAAGUAAUCUTT against Dnase1l1, the z-score was 2.3 (active). For GUCUUCUCUGCCUGUCUGATT against Lce3c the value was -0.0986 (inactive). For GGAUGGAGGAAGACUCGAUTT against Etv6 the value was 2.14 (active); for GGAUGUUCUACUGCUACACTT against Dtwd1, -0.706 (inactive).

GGAGGAGAGGUACAAGAUGTT against Pcyt2: the z-score was -0.804 (inactive). For GGCUGUCUUUGUUCCAGUATT against Tnfrsf10b, the z-score was 0.218 (inactive).

For the sequence GCAAGAGACCUUGUUAUAGTT against Cttnbp2nl, the z-score is -0.426 (inactive).

As for CCUUAGGCAUGGUCUGGACTT against Gal3st2, the z-score is 0.897 (inactive).

In the case of “GCAUGAAUUGUGGAAGAGATT against Csnk1a1”, the z-score was 2.71 (active). Under GCAGCCUUCGUGAGUCUGUTT against Asb1 stands -0.666 (inactive); under GGCGUGAACCAAACAGACUTT against Calcrl, -0.604 (inactive).

Take CCAUGAAUAGCAUCUUUGCTT against Adamtsl2: the z-score is -0.25 (inactive). Under UUGAACAGUGGAACAAUGATT against Fbxo27 stands 2.59 (active); under GGAAUUUGUCAGGUUCCAATT against Grik4, 0.859 (inactive); under GGAACUAAAUAUCCCUAUGTT against Polr3gl, -1.26 (inactive).

In the case of CGGGCUGGAAGAAAUCUCUTT against Rhox3a, the z-score was 0.771 (inactive).

Take GCUGUACCACAACUAGUCATT against Cdc7: the z-score was 0.977 (inactive). For GGAACUGAUGAUGGACCAGTT against Slc4a1 the value was 3.39 (active); for GGACAGACUGAUUAAGAAATT against Paqr8, -0.569 (inactive).

GGGUGCUGAACAGUCACAATT against Rab12: the z-score was 0.717 (inactive).

Take GGCAUAUCUGAGGUGAAUCTT against Sec23b: the z-score is -1.57 (inactive). For GGAGGAGUUUGACUUCGACTT against Alox12 the value was -0.109 (inactive); for UCAACUGCUUAGAGCAUGUTT against Tmem259, 0.653 (inactive). On to CCUUGGACUGAUAUUAGCUTT against Dtx3, for which the z-score is 0.0235 (inactive).

Take CGCAGAACGUGAACACCAATT against Smad3: the z-score was -2.47 (active). For GGAAUUUUCUCGAUUUCACTT against Pde6b the value was 1.13 (inactive).

Regarding GGAAUAGGACCUAUGUCUGTT against Nr2e1, the z-score was -0.455 (inactive). On to CGAACUUCAAGACUGUGAUTT against Cep95, for which the z-score was -0.248 (inactive). For GCCUGAUUCAGAGUAUAAATT against Col14a1 the value was -1.24 (inactive); for CGCCCAUGUACAGAUUUGUTT against Olfr429, -2.33 (active). Under GGCUUUUCUGCCAUUUAUGTT against Sox18 stands 0.23 (inactive). With GCUUCUCUACACCACAGACTT against Olfr796, the z-score was -0.0426 (inactive). Turning to CGCCGCACAGUUAAUGCUUTT against Mettl17, the z-score was 0.973 (inactive).

With GUAAGGUCACCGGGUUGCATT against Lor, the z-score was 0.547 (inactive).

For the sequence GCCACUCAUAUUGAUCCAUTT against Prss34, the z-score was -2.31 (active). As for GCGUGUAUACCAGCCUUACTT against Egfl7, the z-score was 0.0437 (inactive). Under GGUGAUCUAGAAACAACCCTT against Tmco5 stands 0.243 (inactive); under GGACAGAGAUCAAUAUUAATT against Rxfp3, -0.0718 (inactive). As to GGCUCUUACUUCAUCACUATT against Casp4, the z-score was -1.9 (inactive).
